Test results reported in PubChem BioAssay (NCI).
The panel holds about 83,000 compounds, 20% with a hit somewhere; the sample as a whole holds those more often.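 In brief: 96-well plates, 48 h treatment, single concentration, percent growth endpoint.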 A number with no mark means an inactive call. Calls of active or inactive are those of the source. The calls were made as follows: active = growth percent below 10; inactive = the rest.

Legend:
Test in all cases: NCI-60 one-dose screen, 48 h (100 = growth as untreated, 0 = no growth, -100 = all killed)
[1] = test system: SR leukemia; settings: 10 µM unless noted
[2] = test system: RPMI-8226 leukemia; settings: 10 µM unless noted
[3] = test system: OVCAR-8 ovarian; settings: 10 µM unless noted
[4] = test system: OVCAR-5 ovarian; settings: 10 µM unless noted
[5] = test system: OVCAR-4 ovarian; settings: 10 µM unless noted
[6] = test system: SK-OV-3 ovarian; settings: 10 µM unless noted
[7] = test system: IGROV1 ovarian; settings: 10 µM unless noted
[8] = test system: OVCAR-3 ovarian; settings: 10 µM unless noted
[9] = test system: HS 578T breast; settings: 10 µM
[10] = test system: NCI/ADR-RES ovarian; settings: 10 µM unless noted
[11] = test system: T-47D breast; settings: 10 µM unless noted
[12] = test system: BT-549 breast; settings: 10 µM unless noted
[13] = test system: MDA-MB-435 melanoma; settings: 10 µM unless noted
[14] = test system: SW-620 colon; settings: 10 µM unless noted
[15] = test system: MCF7 breast; settings: 10 µM unless noted
[16] = test system: HCT-116 colon; settings: 10 µM unless noted
[17] = test system: HCC-2998 colon; settings: 10 µM
[18] = test system: KM12 colon; settings: 10 µM unless noted

| Structure (SMILES) | growth [1] | growth [2] | growth [3] | growth [4] | growth [5] | growth [6] | growth [7] | growth [8] | growth [9] | growth [10] | growth [11] | growth [12] | growth [13] | growth [14] | growth [15] | growth [16] | growth [17] | growth [18] |
| --- | --- | --- | --- | --- | --- | --- | --- | --- | --- | --- | --- | --- | --- | --- | --- | --- | --- | --- |
| N#Cc1cc2[nH]c3ccc(OC(F)(F)F)cc3c2oc1=O | 26.2% | 89.1% | 86.8% | 118% | 73.7% | 62.5% | 78.9% | 67.1% | 86.2% | 70.9% | 61.2% | 76.5% | 12.7% | 71.6% | 81.4% | 81.2% | 83.3% | 80.2% |
| CC1(/C=N/NC(N)=S)NC(=O)NC1=O (stereo not drawn) | 94.8% | 104% | 97.7% | 102% | 109% | 86.9% | 111% | 109% | 97% | 111% | 79.5% | 105% | 107% | 106% | 94.8% | 98.4% | 118% | 104% |
| COc1cnc2c(c1)C(=O)c1c-2n(CCCNC2=NCCS2)c(=O)c2cc(Cl)ccc12 | 2.52% (active) | -31.2% (active) | -25.1% (active) | 4.29% (active) | 49.5% | 20.9% | -57% (active) | -67.9% (active) | 85.8% | -14.5% (active) | 32.9% | 41.6% | 7.73% (active) | -79.3% (active) | -74.9% (active) | -87.8% (active) | -35.6% (active) | -63.2% (active) |
| CC1(C=O)NC(=O)NC1=O (stereo not drawn) | 96.6% | 109% | 94.9% | 101% | 110% | 81.9% | 111% | 115% | 104% | 107% | 95.2% | 91.4% | 111% | 101% | 95.6% | 90.5% | 94.7% | – |
| N#Cc1c(-c2ccc(Cl)cc2)csc1NC(=O)Nc1cccc(C(F)(F)F)c1 | 33% | 3.99% (active) | 11.4% | 42.8% | 10.4% | 9.45% (active) | 33.5% | -3.56% (active) | 47.9% | 11.6% | -5.74% (active) | 26.3% | 14.1% | 22.7% | 12.8% | 1.8% (active) | 19.9% | 12.9% |
| O=C1CC(c2ccc(Cl)cc2)c2ncn(-c3cccc(Cl)c3)c2N1 (stereo not drawn) | 27.3% | 58% | 56.5% | 96% | 87.2% | 47.8% | 59.8% | 13.3% | 52.8% | 26.5% | 68.7% | 52.5% | -16.8% (active) | 26% | 61.2% | 19.1% | 77.4% | 54.1% |
| CC(=O)C(C(C)=O)C(c1ccccc1)C(C(C)=O)C(C)=O | 105% | 98.7% | 96.5% | 102% | 87.1% | 95.4% | 104% | 116% | 99.8% | 94.5% | 102% | 105% | 104% | 110% | 90.2% | 91.3% | 106% | 110% |
| CCN(CC)C(=O)C[N+](C)(C)CCOC(c1ccccc1)c1ccccc1 | 108% | 114% | 110% | 100% | 89.5% | 107% | 102% | 103% | 112% | 99.1% | 105% | 99.3% | 93.2% | 111% | 93.4% | 99.4% | 93% | 102% |
| C=C1[C@@H](O)C[C@H]2C(C)(C)C[C@H](Cl)C[C@]2(C)[C@H]1C[C@H](O)[C@H]1CC(=O)NC1=O | 7.18% (active) | -0.0704% (active) | -18% (active) | -10.8% (active) | -36.3% (active) | -29.7% (active) | -15.4% (active) | -27.4% (active) | -15.7% (active) | -2.98% (active) | -20.3% (active) | -24.1% (active) | -44.6% (active) | -1.83% (active) | -18.8% (active) | -28.8% (active) | -44.9% (active) | -18% (active) |
| CCOC(=O)C1=C(C)N=C2Sc3cccc(OC)c3N2[C@H]1c1ccccn1 | 96.9% | 106% | 97% | 110% | 96.3% | 99.5% | 101% | 107% | 91.9% | 96.4% | 96.5% | 101% | 110% | 102% | 97% | 94.9% | 93.2% | 96.6% |
| Cc1ccc(-c2nc3ccc(Cl)cn3c2NC2CCCCC2)o1 | 54.3% | 51.1% | 92.7% | 108% | 71% | 72.1% | 62.1% | 89.7% | 88.2% | 86.2% | 58.1% | 105% | 97.2% | 82.9% | 72.1% | 56.1% | 102% | 89.2% |
| CCCCCCC1(/C=N/NC(N)=O)NC(=O)NC1=O (stereo not drawn) | 102% | 111% | 105% | 89% | 98% | 83.2% | 105% | 111% | 114% | 100% | 87.8% | 94.1% | 101% | 104% | 91.2% | 84.2% | 94.5% | 97% |
| CCOC(=O)C1=C(C)NC(=O)NC1c1cc(=O)oc2ccc(C)cc12 (stereo not drawn) | 97.1% | 97.5% | 102% | 107% | 106% | 104% | 103% | 110% | 109% | 102% | 94.5% | 111% | 117% | 108% | 91.3% | 100% | 96.2% | 101% |
| O=C(CNc1nnc(-c2ccc(Cl)cc2)o1)Nc1ccc(-c2nc3ccccc3s2)cc1 | 71.8% | 95.4% | 103% | 116% | 103% | 117% | 94.1% | 97.7% | 96.9% | 98.9% | 79.9% | 87% | 97.1% | 110% | 34.5% | 89.8% | 93.5% | 97% |
| O=C(NCCO)Nc1ccc(-c2nc(N3CCOCC3)c3cccn3n2)cc1 | 8.14% (active) | 7.85% (active) | 5.91% (active) | -11% (active) | -15.5% (active) | -37.1% (active) | -25.9% (active) | 0.347% (active) | -34.5% (active) | 34.5% | -32.6% (active) | -5.61% (active) | -6.22% (active) | 22.3% | 7.74% (active) | 20.4% | 24% | 14.7% |
| CC(C)c1ccc(/C=N/Nc2nc3ccccc3s2)cc1 | 89.9% | 88.4% | 87.5% | 102% | 81.4% | 89.4% | 70% | 88.7% | 92.8% | 92.6% | 78.2% | 99% | 107% | 102% | 76.2% | 89% | 104% | 89% |
| NC(=O)c1n[nH]n2c1nc(=O)c1c3c(sc12)CCCC3 | 101% | 94.2% | 101% | 111% | 118% | 105% | 104% | 107% | 110% | 106% | 96.2% | 98.3% | 117% | 100% | 92.3% | 104% | 104% | 104% |
| O=C(NO)c1ccc(Cn2c(=O)n(-c3ccccc3F)c(=O)c3ccccc32)cc1 | 1.63% (active) | 13.3% | -39.3% (active) | 27.8% | 18.2% | 9.04% (active) | -21.7% (active) | -17.8% (active) | 46.6% | 41.6% | 8.62% (active) | 21.3% | -78.7% (active) | 0.226% (active) | 20.8% | -3.7% (active) | -32.9% (active) | -40.7% (active) |
